In PubChem BioAssay (NCATS):
Inconclusive results are not listed. Active and inactive are the calls of the source. Unless noted, calls come from the whole dose curve.

Legend:
[1] = Primary qHTS for inhibitors of SARS-S pseudo-typed particle cell entry (AID 1479145); settings: outcome: dose series up to 57.1 µM unless noted; note: nearly all actives have a fitted effect of over 45% in size; for activity change, negative = inhibition: % is set by controls: 0 for no effect and ±100 for the full control effect
[2] = Primary qHTS for Huh7 cytotoxicity: counterscreen for inhibitors of MERS-S pseudotyped particle cell entry (AID 1479147); settings: outcome: dose series up to 57.1 µM unless noted
[3] = Primary qHTS for inhibitors of MERS-S pseudo-typed particle cell entry (AID 1479149); settings: outcome: dose series up to 57.1 µM unless noted; note: nearly all actives have a fitted effect of over 60% in size; for activity change, negative = inhibition: % is set by controls: 0 for no effect and ±100 for the full control effect
[4] = Primary qHTS for Vero E6 cytotoxicity: counterscreen for inhibitors of SARS-S pseudo-typed particle cell entry (AID 1479150); settings: outcome: dose series up to 57.1 µM unless noted
[5] = Cytotoxicity counterscreen for inhibitors of SARS-CoV-2 cell entry (AID 1645845); settings: outcome: dose series up to 57.1 µM unless noted; note: nearly all actives have a fitted effect of over 50% in size
Outline: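 48 h compound treatment (after 1 h preincubation), HEK293-ACE2 cells, 37 C/5% CO2; ATP luminescence endpoint; normalized to cell wells and media blanks.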

[6] = target: Phospholipid hydroperoxide glutathione peroxidase GPX4 (Homo sapiens) (UniProt P36969); assay: Primary qHTS Assay for Inhibitors of Recombinant Selenoprotein Glutathione Peroxidase 4 (GPX4) (AID 1845192; active = well fitted curve in the direction sought with a large enough effect; an effect the other way counts as inactive or inconclusive; note: nearly all actives have a fitted effect of over 65% in size; note: potency is the fitted concentration of half-maximal effect; for activity change, negative = inhibition: % is set by controls: 0 for no effect and ±100 for the full control effect)
Outline: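 NADPH consumption, followed by fluorescence at 340/450 nm between 0 and 15 min, reports GPX4 activity via coupled glutathione reductase (100 nM). Enzyme 200 nM was pre-exposed to compound 30 min; 0.5 mM cumene hydroperoxide and 1 mM GSH served as substrates.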

[7] = target: Peroxisome proliferator-activated receptor delta (Homo sapiens) (UniProt Q03181); assay: qHTS assay for small molecule agonists of peroxisome proliferator-activated receptor delta signaling (AID 588534);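 note: 0% = DMSO basal wells and 100% = positive control agonist at 10 µM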
Outline: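 Cell-based beta-lactamase reporter assay run in agonist mode: cells seeded and incubated 5 hrs at 37 C, compounds added and incubated 18 hrs at 37 C. CCF4 dye fluorescence read after 2 hrs at RT; EC50 and efficacy from Hill fits.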

[8] = target: Thyroid hormone receptor beta (Homo sapiens) (UniProt P10828); assay: qHTS assay for small molecule agonists of thyroid hormone receptor beta signaling (AID 588545);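 note: 0% = DMSO only and 100% = 10 nM T3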
Outline: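 Compounds were tested as agonists in TR-UAS-bla-GripTite HEK 293 cells. After 18 hrs at 37 C, CCF4 substrate was added and fluorescence read after 2 hrs at room temperature.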

[9] = qHTS assay for small molecule agonists of the antioxidant response element (ARE) signaling pathway (AID 651741; active = well fitted activation curve with a large enough effect in the signal ratio; the % refers to the signal ratio; note: % of control where 0% means no effect)
Outline: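 Seeding 2,000 ARE-bla HepG2 cells per well preceded a 5 h incubation at 37 C/5% CO2 and a 16 h compound exposure at 37 C. Beta-lactamase reporter activity was then quantified by fluorescence after 2 h with LiveBLAzer B/G FRET substrate.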

[10] = Primary qHTS to identify inhibitors of SARS-CoV-2 cell entry (AID 1645846); settings: SARS-CoV-2 pseudovirus cell entry assay, luminescence; activity change, negative = inhibition: at 57.1 µM (top of the series) unless noted; note: nearly all actives have a fitted effect of over 45% in size
Outline: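 Luminescence readout (Bright-Glo luciferase) 48 h after pseudoparticle addition. HEK293-ACE2 cells, 1500/well; compound pre-incubation 1 h; Normalized to spike PP and bald PP.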

[11] = target: Glutathione peroxidase 1 (Homo sapiens) (UniProt P07203); assay: Primary qHTS Assay for Inhibitors of Recombinant Selenoprotein Glutathione Peroxidase 1 (GPX1) (AID 1845191; active = well fitted curve in the direction sought with a large enough effect; an effect the other way counts as inactive or inconclusive; note: nearly all actives have a fitted effect of over 65% in size)
Outline: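 10 nM GPX1 + cpd, 30 min RT; start w/ 1 mM GSH, 0.5 mM cumene hydroperoxide, 0.5 mM NADPH, 100 nM GR, 0.01% BSA; buffer 50 mM Tris-HCl pH 7.5, 2 mM EDTA, 150 mM NaCl; Fl 340/450, 0 & 15 min.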

[12] = target: Nuclear receptor subfamily 1 group I member 3 (Homo sapiens) (UniProt Q14994); assay: Primary qHTS for antagonist of constitutive androstane receptor (CAR) against the NCATS DSHEA and TCM libraries (AID 1794836; active = well fitted curve in the direction sought with a large enough effect; an effect the other way counts as inactive or inconclusive;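 note: HepG2 cells stably expressing hCAR with CYP2B6 luciferase reporter stimulated by CITCO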)
Outline: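 Antagonist mode: CAR reporter luminescence (ONE-Glo) in HepG2-CYP2B6-hCAR cells stimulated with 48 uM CITCO (final) over 24 h at 37 C, compounds titrated; viability read first by CellTiter-Fluor fluorescence.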

[13] = KB-8-5-11 P-gp reporter qHTS against the NCATS DSHEA and TCM libraries (AID 1919977; active = well fitted curve in the direction sought with a large enough effect; an effect the other way counts as inactive or inconclusive; note: 0% is about no effect)
Outline: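 P-gp-overexpressing KB-8-5-11 cells (500/well) were plated in colchicine-free DMEM with 10% FBS, attached ~4 h, then exposed to substance titrations for ~72 h at 37C. Viability was read by CellTiter-Glo luminescence.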

[14] = target: Bile acid receptor (Homo sapiens) (UniProt Q96RI1); assay: qHTS assay for small molecule agonists of farnesoid X receptor signaling (AID 588527); settings: HEK293T FXR-UAS-bla, beta-lactamase ratio, 16 h; stronger effect = higher value;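 note: 0% = vehicle basal and 100% = reference agonist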
Outline: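 Read-out: beta-lactamase reporter fluorescence with CCF4 substrate in GeneBLAzer FXR-UAS-bla HEK293T cells, after 16 h compound exposure at 37 C. Response scaled between DMSO basal (0%) and chenodeoxycholic acid at 100 uM (100%).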

Peroxisome proliferator-activated receptor delta (Homo sapiens), sequence (Q03181 whole entry, looked up): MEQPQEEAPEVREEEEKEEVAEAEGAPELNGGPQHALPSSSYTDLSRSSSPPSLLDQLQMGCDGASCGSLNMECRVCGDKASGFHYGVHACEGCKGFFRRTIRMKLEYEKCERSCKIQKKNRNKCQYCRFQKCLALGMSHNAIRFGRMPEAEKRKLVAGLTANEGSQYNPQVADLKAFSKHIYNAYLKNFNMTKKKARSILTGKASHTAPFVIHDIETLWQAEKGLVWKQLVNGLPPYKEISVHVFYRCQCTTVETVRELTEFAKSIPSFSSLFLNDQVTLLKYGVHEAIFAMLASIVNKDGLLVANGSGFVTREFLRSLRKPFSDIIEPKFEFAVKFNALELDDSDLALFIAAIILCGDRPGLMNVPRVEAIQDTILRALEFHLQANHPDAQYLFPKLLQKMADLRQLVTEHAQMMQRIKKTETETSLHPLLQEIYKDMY
Glutathione peroxidase 1 (Homo sapiens), sequence (P07203 whole entry, looked up): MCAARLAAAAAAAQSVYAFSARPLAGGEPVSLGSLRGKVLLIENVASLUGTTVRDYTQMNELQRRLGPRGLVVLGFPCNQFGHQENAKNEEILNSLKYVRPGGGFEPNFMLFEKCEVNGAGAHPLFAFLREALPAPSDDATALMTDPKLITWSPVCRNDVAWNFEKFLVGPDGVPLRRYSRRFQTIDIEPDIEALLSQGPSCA
Phospholipid hydroperoxide glutathione peroxidase GPX4 (Homo sapiens), sequence (P36969 whole entry, looked up): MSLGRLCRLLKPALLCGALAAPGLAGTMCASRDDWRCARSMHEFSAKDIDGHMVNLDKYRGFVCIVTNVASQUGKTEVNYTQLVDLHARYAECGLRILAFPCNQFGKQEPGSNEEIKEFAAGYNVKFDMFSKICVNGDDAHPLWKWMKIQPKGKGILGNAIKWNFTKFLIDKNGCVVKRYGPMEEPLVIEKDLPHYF
Nuclear receptor subfamily 1 group I member 3 (Homo sapiens), sequence (Q14994 whole entry, looked up): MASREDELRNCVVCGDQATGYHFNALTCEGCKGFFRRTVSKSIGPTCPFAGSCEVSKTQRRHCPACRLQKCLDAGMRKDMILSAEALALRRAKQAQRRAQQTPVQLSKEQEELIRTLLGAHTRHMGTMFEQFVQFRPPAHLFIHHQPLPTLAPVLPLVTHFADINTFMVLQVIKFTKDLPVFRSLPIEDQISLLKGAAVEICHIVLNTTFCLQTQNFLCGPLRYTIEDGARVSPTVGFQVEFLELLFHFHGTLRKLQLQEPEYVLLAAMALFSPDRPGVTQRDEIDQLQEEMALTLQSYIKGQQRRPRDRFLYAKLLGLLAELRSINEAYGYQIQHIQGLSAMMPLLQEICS
Thyroid hormone receptor beta (Homo sapiens), sequence (P10828 whole entry, looked up): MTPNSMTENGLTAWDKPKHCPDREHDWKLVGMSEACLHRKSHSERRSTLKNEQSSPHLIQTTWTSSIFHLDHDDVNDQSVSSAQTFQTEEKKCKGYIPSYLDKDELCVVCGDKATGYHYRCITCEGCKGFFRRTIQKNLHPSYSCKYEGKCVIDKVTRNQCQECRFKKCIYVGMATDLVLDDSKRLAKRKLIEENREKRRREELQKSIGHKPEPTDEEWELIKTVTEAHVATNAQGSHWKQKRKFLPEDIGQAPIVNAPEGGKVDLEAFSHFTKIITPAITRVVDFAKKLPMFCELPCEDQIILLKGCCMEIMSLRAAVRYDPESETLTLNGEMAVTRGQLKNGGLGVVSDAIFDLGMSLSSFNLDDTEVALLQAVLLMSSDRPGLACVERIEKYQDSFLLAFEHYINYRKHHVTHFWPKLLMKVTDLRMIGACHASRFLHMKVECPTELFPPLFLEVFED
Bile acid receptor (Homo sapiens), sequence (Q96RI1 whole entry, looked up): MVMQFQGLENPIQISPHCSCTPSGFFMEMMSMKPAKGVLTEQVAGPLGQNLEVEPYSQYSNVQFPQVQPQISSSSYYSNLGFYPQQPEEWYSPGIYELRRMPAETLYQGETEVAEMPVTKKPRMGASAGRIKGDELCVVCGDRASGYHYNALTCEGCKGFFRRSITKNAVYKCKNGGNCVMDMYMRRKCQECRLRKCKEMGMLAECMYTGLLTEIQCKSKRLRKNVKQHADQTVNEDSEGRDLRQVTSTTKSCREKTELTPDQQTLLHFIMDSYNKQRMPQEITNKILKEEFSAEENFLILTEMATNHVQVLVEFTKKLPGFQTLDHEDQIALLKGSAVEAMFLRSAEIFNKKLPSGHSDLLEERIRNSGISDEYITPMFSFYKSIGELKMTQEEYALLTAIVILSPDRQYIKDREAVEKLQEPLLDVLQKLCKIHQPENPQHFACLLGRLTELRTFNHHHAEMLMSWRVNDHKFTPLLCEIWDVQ

C=C/C=C/CC1=C(C)[C@H](OC(=O)[C@H]2[C@H](/C=C(\C)C(=O)OC)C2(C)C)CC1=O
inactive: Potency [1] | Potency [2] | Potency [3] | Potency [4] | Potency [5] | Potency [6]

C=Cc1ccccc1
inactive: outcome [7] | outcome [8] | Potency [9] | Potency [1] | Potency [2] | Potency [3] | Potency [4] | Potency [5]
-16.9%: activity change, negative = inhibition [10]

C=CCCCCCCCCC(=O)O[C@H]1CC[C@H]2[C@@H]3CCC4=CC(=O)C=C[C@]4(C)[C@H]3CC[C@]12C
inactive: Potency [1] | Potency [2] | Potency [3] | Potency [4] | Potency [5] | Potency [11] | Potency [6]

O=c1ccc2cc(O[C@@H]3O[C@H](CO)[C@H](O)[C@H](O)[C@H]3O)c(O)cc2o1
active: Potency [6] 25.5 µM
inactive: Potency [1] | Potency [2] | Potency [3] | Potency [4] | Potency [5] | Potency [10]

CC(=O)OC1CC2CCC1(C)C2(C)C (stereo not given)
inactive: Potency [1] | Potency [2] | Potency [3] | Potency [4] | Potency [5] | Potency [12] | Potency [13]
-37.9%: activity change, negative = inhibition [10]

CC/C=C\C/C=C\C/C=C\C/C=C\C/C=C\CCCC(=O)O
-29%: activity change, negative = inhibition [10]
inactive: Potency [1] | Potency [2] | Potency [3] | Potency [4] | Potency [5] | Potency [13]

CC[C@H]1C2C[C@H]3[C@@H]4N(C)c5ccccc5[C@@]45C[C@H](C2[C@H]5O)N3[C@@H]1O (stereo not given in full)
inactive: Potency [1] | Potency [2] | Potency [3] | Potency [4] | Potency [5] | Potency [11] | Potency [6]

CC(=O)[C@@]1(O)CC[C@H]2[C@@H]3CCC4=CC(=O)CC[C@@H]4[C@H]3CC[C@@]21C
inactive: Potency [1] | Potency [2] | Potency [3] | Potency [4] | Potency [5] | Potency [11] | Potency [6]
-22.5%: activity change, negative = inhibition [10]

Cc1ccc(S(=O)(=O)O)cc1C
inactive: outcome [7] | Potency [1] | Potency [2] | Potency [3] | Potency [4] | Potency [5]
-10.6%: activity change, negative = inhibition [10]

CC1=C(/C=C/C(C)=C/C=C/C(C)=C/CO)C(C)(C)CCC1
inactive: outcome [7] | Potency [1] | Potency [2] | Potency [3] | Potency [4] | Potency [5] | Potency [13]
-23.2%: activity change, negative = inhibition [10]

O=C([O-])C[O-].[Pt+2]
-22.9% [at 27.1 µM]: activity change, negative = inhibition [10]
inactive: Potency [1] | Potency [2] | Potency [3] | Potency [4] | Potency [5] | Potency [10]

C[C@H]1[C@H](O)[C@@H](C)/C=C/C=C/CC/C=C/C=C/C=C/C=C/C(OC2O[C@H](C)[C@@H](O)[C@H](N)[C@@H]2O)CC2O[C@](O)(CC(O)C(O)CCC(O)CC(O)CC(O)CC(=O)O[C@H]1C)CC(O)C2C(=O)O (stereo not given in full)
inactive: Potency [1] | Potency [2] | Potency [3] | Potency [4] | Potency [5] | Potency [11]

O[C@@H]([C@H](O)[C@@H](O)CBr)[C@@H](O)CBr
inactive: activation [14] -2.21% | outcome [7] | Potency [1] | Potency [2] | Potency [3] | Potency [4] | Potency [5] | Potency [10]

O=C(O)c1ccccc1C(c1ccc(O)cc1)c1ccc(O)cc1
-24.4%: activity change, negative = inhibition [10]
inactive: outcome [7] | Potency [1] | Potency [2] | Potency [3] | Potency [4] | Potency [5]

C[Si](C)(C)O[Si](C)(C)O[Si](C)(C)C
-16.4% [at 114 µM]: activity change, negative = inhibition [10]
inactive: outcome [7] | Potency [1] | Potency [2] | Potency [3] | Potency [4] | Potency [5]

CC(C)=CCCC(C)=CCCC(C)=CCCC=C(C)CCC=C(C)CCC=C(C)C
inactive: Potency [1] | Potency [2] | Potency [3] | Potency [4] | Potency [5] | Potency [13]
-5.81%: activity change, negative = inhibition [10]

CC(C)=CCC/C(C)=C/CC/C(C)=C/CC/C(C)=C/CC1=C(C)C(=O)c2ccccc2C1=O
inactive: Potency [1] | Potency [2] | Potency [3] | Potency [4] | Potency [5] | Potency [12] | Potency [13]

COC(=O)c1ccccc1O
inactive: outcome [7] | Potency [1] | Potency [2] | Potency [3] | Potency [4] | Potency [5]
3.44%: activity change, negative = inhibition [10]
